Experimental data taken from PubChem BioAssay (Tox21).
“And” between values parts separate entries of the source, which are not always exact repeats. Identical values can stand only once. Inconclusive results are not listed. More than one record can exist for a structure, and the calls need not agree. The source made the active and inactive calls. Unless noted, the call rests on the fitted dose curve; in most records, active means well fitted curve in the direction sought with a large enough effect in the repeat runs; inconclusive means weak or mixed curves; inactive means no such curve, though single readings can be large; an effect the other way counts as inactive or inconclusive.

Columns and labels:
[1] = A CellTox Green Cytotoxicity Assay to monitor cytotoxicity in HepG2 cells - 8 hour (AID 1224890); further: nearly all actives have a fitted effect of over 45% in size
Method in brief: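 HepG2 cells were seeded together with the CellTox Green dye at 600 cells/well, left 5 h at 37 C/5% CO2, then given compounds in DMSO. Fluorescence from dye bound to dead-cell DNA was read repeatedly over 40 h of treatment at 37 C.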

[2] = qHTS assay to identify small molecule antagonists of the estrogen receptor alpha (ER-alpha) signaling pathway using the BG1 cell line in the presence of 0.1 nM 17-beta-estradiol - cell viability counter screen (AID 1259241); further: nearly all actives have a fitted effect of over 40% in size
Method in brief: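 In this screen, hormone-deprived VM7Luc4E2 cells were seeded at 4,000 per well, dosed with compound and 0.1 nM estradiol final, and incubated 22 hr at 37C and 5% CO2; fluorogenic live-cell protease signal reported viability.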

[3] = qHTS assay to identify small molecule antagonists of the androgen receptor (AR) signaling pathway using the MDA cell line in the presence of 0.5 nM R1881 - cell viability counter screen (AID 1259242); further: nearly all actives have a fitted effect of over 45% in size
Method in brief: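 MDA-kb2 cells (human breast carcinoma, stably carrying MMTV-luciferase reporter) were exposed to compounds with 0.5 nM R1881 (final) for 16 hr at 37C, 0% CO2; viability then read as live-cell protease fluorescence (CellTiter-Fluor, 30 min) in the same wells.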

[4] = target: Androgen receptor (Homo sapiens) (UniProt P10275); assay: qHTS assay to identify small molecule antagonists of the androgen receptor (AR) signaling pathway using the MDA cell line in the presence of 0.5 nM R1881 (AID 1259243); further: nearly all actives have a fitted effect of over 50% in size
Chain of Androgen receptor (Homo sapiens) (P10275 whole entry, looked up): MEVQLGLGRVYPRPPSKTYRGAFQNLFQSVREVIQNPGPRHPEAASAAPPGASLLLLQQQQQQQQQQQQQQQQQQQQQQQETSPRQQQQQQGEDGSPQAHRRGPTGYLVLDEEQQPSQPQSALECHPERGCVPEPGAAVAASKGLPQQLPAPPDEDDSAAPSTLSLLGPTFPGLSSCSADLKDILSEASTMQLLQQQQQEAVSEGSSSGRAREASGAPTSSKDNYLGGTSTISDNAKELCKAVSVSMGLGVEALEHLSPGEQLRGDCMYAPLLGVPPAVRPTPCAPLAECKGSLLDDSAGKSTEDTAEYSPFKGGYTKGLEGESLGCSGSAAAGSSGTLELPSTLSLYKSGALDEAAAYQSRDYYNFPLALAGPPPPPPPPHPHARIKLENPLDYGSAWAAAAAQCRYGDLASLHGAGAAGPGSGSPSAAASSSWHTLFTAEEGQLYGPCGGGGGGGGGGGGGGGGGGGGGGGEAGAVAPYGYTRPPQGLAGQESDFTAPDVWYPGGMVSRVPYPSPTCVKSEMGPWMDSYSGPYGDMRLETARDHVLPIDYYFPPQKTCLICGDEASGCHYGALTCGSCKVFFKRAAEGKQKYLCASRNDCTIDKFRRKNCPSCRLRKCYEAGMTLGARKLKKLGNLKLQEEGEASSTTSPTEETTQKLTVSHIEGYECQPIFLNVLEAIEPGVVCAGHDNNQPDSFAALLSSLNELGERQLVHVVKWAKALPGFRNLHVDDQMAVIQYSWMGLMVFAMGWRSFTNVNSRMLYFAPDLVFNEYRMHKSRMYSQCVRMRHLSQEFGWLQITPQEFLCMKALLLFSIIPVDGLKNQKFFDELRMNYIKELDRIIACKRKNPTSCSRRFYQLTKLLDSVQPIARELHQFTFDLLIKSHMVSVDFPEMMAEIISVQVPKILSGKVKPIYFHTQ
Method in brief: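 MDA-kb2 human breast carcinoma cells carrying an MMTV-luciferase reporter (AR- and GR-responsive) were plated, rested 5 hr at 37C, dosed with compounds, then stimulated with 0.5 nM R1881 (final) for 16 hr; luminescence was read after ONE-Glo.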

[5] = qHTS assay to identify small molecule phospholipidosis (PLD) inducers (AID 1259344; active means well fitted curve in the direction sought with a large enough effect; an effect the other way counts as inactive or inconclusive)
Method in brief: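 Quantitative HTS in HepG2: compound plus LipidTOX Red dye for 24 h, paraformaldehyde fixation with Hoechst 33342, widefield high-content imaging; amiodarone as positive and DMSO as negative control.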

[6] = qHTS assay to identify small molecule HDAC inhibitors - cell viability counter screen (AID 1259365); further: series mostly up to about 92 µM; nearly all actives have a fitted effect of over 50% in size
Method in brief: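 Measured quantity is CellTiter-Glo luminescence from wild-type HCT-116 cells after compound incubation of 2hr at 37C, 5% CO2; reagent developed 30min at room temperature.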

[7] = qHTS assay to identify small molecule agonists of the sonic hedgehog signaling (Shh) pathway - cell viability counter screen (AID 1259366); further: nearly all actives have a fitted effect of over 50% in size
Method in brief: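 In quantitative high-throughput format, 3T3 Gli1-Luc cells were exposed to compounds for 24hr and multiplexed for viability using CellTiter-Fluor, incubated 1hr at 37C before the fluorescence read.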

[8] = qHTS assay to identify small molecule antagonists of the sonic hedgehog signaling (Shh) pathway - cell viability counter screen (AID 1259367); further: nearly all actives have a fitted effect of over 55% in size
Method in brief: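 Seed 3T3 Gli1-Luc cells at 2,000 per well; incubate 4 hr; add compound in DMSO, then conditioned medium; incubate at 37C with 5% CO2; add CellTiter-Fluor after 23 hr; read fluorescence 1 hr later.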

[9] = qHTS assay to identify small molecule agonists of the sonic hedgehog signaling (Shh) pathway (AID 1259368; calls by dose curve; further: series mostly up to about 92 µM; nearly all actives have a fitted effect of over 15% in size)
Method in brief: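 NIH/3T3-derived 3T3Gli1-Luc cells carrying a stably integrated Gli1 response element–firefly luciferase reporter were plated, left 4 hr at 37 C, then given compounds in DMSO for 24 hr. Luminescence was read 30 min after adding luciferase reagent.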

[10] = qHTS assay to identify small molecule antagonists of the sonic hedgehog signaling (Shh) pathway (AID 1259369; calls by dose curve; further: nearly all actives have a fitted effect of over 45% in size; further: potency means the concentration at half of the fitted maximal effect)
Method in brief: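 NIH/3T3-derived 3T3Gli1-Luc cells with stably integrated Gli1-Luc reporter were preincubated 4hr at 37 C, then given compounds in DMSO plus Shh conditioned medium and incubated 24hr. Firefly luciferase luminescence read after 30min reagent at room temperature.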

[11] = qHTS assay to identify small molecule agonists of the estrogen receptor beta (ER-beta) signaling pathway - cell viability counter screen (AID 1259380); further: nearly all actives have a fitted effect of over 30% in size; further: potency means the concentration at half of the fitted maximal effect
Method in brief: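 ER-beta-UAS-bla HEK293T cells in medium with 2% charcoal-stripped FBS were preincubated 6 hr at 37C, dosed with compound in DMSO for 16 hr, then after the bla read, CellTiter-Glo was added for 30 min at room temperature; luminescence recorded.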

[12] = target: Androgen receptor (Homo sapiens) (UniProt P10275); assay: qHTS assay to identify small molecule agonists of the androgen receptor (AR) signaling pathway in the presence of an antagonist (AID 1259381; calls by dose curve; further: nearly all actives have a fitted effect of over 15% in size; further: potency means the concentration at half of the fitted maximal effect)
Method in brief: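 MDA-kb2 human breast carcinoma cells carrying an MMTV-luciferase reporter (AR- and GR-responsive) were treated with compounds at 15 concentrations plus 3.0uM final nilutamide for 16hr at 37C without CO2; luminescence was read after ONE-Glo addition.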

[13] = qHTS assay to identify small molecule antagonists of the estrogen receptor beta (ER-beta) signaling pathway - cell viability counter screen (AID 1259382); further: series mostly up to about 92 µM; nearly all actives have a fitted effect of over 55% in size
Method in brief: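 ER-beta-UAS-bla HEK293T cells (2,000/well, 2% charcoal-stripped FBS) were pre-incubated 6 hr at 37C, then given compound plus 1nM final 17-beta-estradiol for 16 hr. Viability was read in the same wells by CellTiter-Glo luminescence after 30 min at room temperature.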

[14] = qHTS assay to identify small molecule agonists or antagonists of the thyroid stimulating hormone receptor (TSHR) signaling pathway - wild type cell line counter screen (AID 1259384; calls by dose curve)
Method in brief: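 Wild-type Hek293 cells, 800/well, 18 h at 37C, then compound with Ro20-1724 for 30 min RT. cAMP by HTRF (cAMP-d2/anti-cAMP cryptate), 1 h RT, fluorescence read. 15 concentrations, triplicates.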

[15] = target: Estrogen receptor (Homo sapiens) (UniProt P03372); assay: qHTS assay to identify small molecule antagonists of the estrogen receptor alpha (ER-alpha) signaling pathway using the BG1 cell line in the presence of 0.1 nM 17-beta-estradiol (AID 1259244); further: nearly all actives have a fitted effect of over 50% in size
Chain of Estrogen receptor (Homo sapiens) (P03372 whole entry, looked up): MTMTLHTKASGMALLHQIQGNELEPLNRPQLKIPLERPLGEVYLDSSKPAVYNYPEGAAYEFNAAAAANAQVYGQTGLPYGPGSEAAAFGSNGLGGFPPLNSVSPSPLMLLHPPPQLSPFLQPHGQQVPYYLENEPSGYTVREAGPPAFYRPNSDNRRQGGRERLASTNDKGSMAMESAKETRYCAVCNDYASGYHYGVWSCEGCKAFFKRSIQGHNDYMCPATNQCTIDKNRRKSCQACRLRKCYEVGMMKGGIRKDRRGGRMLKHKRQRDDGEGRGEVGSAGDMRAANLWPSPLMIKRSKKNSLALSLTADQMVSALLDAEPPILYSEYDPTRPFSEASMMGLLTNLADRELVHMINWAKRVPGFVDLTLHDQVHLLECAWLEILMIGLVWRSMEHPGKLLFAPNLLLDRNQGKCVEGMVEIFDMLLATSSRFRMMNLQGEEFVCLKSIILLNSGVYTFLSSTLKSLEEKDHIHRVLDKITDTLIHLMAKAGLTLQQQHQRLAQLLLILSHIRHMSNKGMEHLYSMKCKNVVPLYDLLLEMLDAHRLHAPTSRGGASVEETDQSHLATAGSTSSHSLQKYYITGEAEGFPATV
Method in brief: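 VM7Luc4E2 cells (endogenous full-length ER-alpha, stable 4xERE-luciferase) were grown 5 days in phenol red-free medium with charcoal-stripped FBS, then exposed 22 h at 37C to compounds plus 0.1 nM (final) 17beta-estradiol; ONE-Glo luminescence read-out.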

[16] = qHTS assay to identify small molecule HDAC inhibitors (AID 1259364); further: nearly all actives have a fitted effect of over 45% in size; further: potency means the concentration at half of the fitted maximal effect
Method in brief: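 Wild-type HCT-116 cells were plated overnight, exposed to compounds for 2 h at 37 °C, then given HDAC-Glo class I/II luminogenic reagent for 30 min at room temperature before luminescence was read.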

[17] = target: Estrogen receptor beta (Homo sapiens) (UniProt Q92731); assay: qHTS assay to identify small molecule agonists of the estrogen receptor beta (ER-beta) signaling pathway (AID 1259377; active means well fitted activation curve with a large enough effect in the signal ratio in the repeat runs, not every such curve was filed as active; the % refers to the signal ratio)
Chain of Estrogen receptor beta (Homo sapiens) (Q92731 whole entry, looked up): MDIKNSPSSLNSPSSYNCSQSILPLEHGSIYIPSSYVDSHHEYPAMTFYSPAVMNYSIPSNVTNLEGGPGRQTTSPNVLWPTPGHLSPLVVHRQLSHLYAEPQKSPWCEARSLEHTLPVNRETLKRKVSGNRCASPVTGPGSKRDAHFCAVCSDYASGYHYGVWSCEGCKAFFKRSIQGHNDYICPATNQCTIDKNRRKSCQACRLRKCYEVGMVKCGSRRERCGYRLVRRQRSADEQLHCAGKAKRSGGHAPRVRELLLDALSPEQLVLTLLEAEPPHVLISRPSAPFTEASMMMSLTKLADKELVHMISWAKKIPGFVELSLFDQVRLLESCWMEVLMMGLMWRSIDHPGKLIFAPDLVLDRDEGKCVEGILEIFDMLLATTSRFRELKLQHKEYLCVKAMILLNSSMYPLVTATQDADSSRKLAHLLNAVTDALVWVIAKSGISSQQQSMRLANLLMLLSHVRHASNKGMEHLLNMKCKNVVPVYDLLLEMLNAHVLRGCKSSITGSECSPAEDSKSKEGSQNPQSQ
Method in brief: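 Reporter cells (HEK293T, ER-beta-UAS-bla) receive compounds or DMSO after a 6 hr pre-incubation. They then incubate 16 hr at 37C/5% CO2, and fluorescence from LiveBLAzer B/G substrate is measured after 2 hours at room temperature.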

[18] = target: Estrogen receptor beta (Homo sapiens) (UniProt Q92731); assay: qHTS assay to identify small molecule antagonists of the estrogen receptor beta (ER-beta) signaling pathway (AID 1259378; active means well fitted inhibition curve with a large enough effect in the signal ratio in the repeat runs, not every such curve was filed as active; the % refers to the signal ratio)
Method in brief: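 ER-beta-UAS-bla HEK293T cells in 2% charcoal-stripped FBS medium treated with compound plus 1nM final 17-beta-estradiol for 16 hr at 37C. Beta-lactamase reporter read by FRET substrate fluorescence after 2 hours at room temperature.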

[19] = qHTS assay to identify small molecule agonists of the androgen receptor (AR) signaling pathway in the presence of an antagonist - cell viability counter screen (AID 1259379); further: nearly all actives have a fitted effect of over 25% in size; further: potency means the concentration at half of the fitted maximal effect
Method in brief: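 MDA-kb2 human breast carcinoma cells (stable MMTV-luciferase, AR/GR responsive) were seeded 3,000 cells/well, pre-incubated 5 hr at 37C without CO2, then given 3.0uM nilutamide and compounds at 15 concentrations for 16 hr. Viability was read by CellTiter-Fluor fluorescence.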

[20] = target: Estrogen receptor (Homo sapiens) (UniProt P03372); assay: qHTS assay to identify small molecule agonists of the estrogen receptor alpha (ER-alpha) signaling pathway in the presence of an antagonist (AID 1259383; calls by dose curve; further: top concentration of the series differs between compounds; nearly all actives have a fitted effect of over 15% in size)
Method in brief: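 VM7Luc4E2 cells (endogenous full-length ER-alpha, 4×ERE-luciferase) were precultured 5 days in phenol red-free medium with 10% charcoal-stripped FBS, given 10.0nM ICI-182,780 (final), then treated with compounds at 15 concentrations for 22hr at 37C; luminescence read with ONE-Glo.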

Measured: Potency

O=C(O)c1cc(-c2ccccc2)nc2ccccc12
55.1 µM (active) and inactive: [12]
not listed: [15] | [16] | [17] | [18] | [19] | [20]
inactive: all other assays above

CC(C)(CO)COC(=O)C(C)(C)CO
not listed: [5] | [19] | [20]
inactive: all other assays above

Cn1c([N+](=O)[O-])cnc1COC(N)=O
not listed: [4] | [8] | [12] | [14] | [20]
inactive: all other assays above

COC(=O)c1ccccc1O
not listed: [4] | [12] | [19]
inactive: all other assays above

CS(=O)(=O)c1ccc([C@@H](O)[C@@H](CO)NC(=O)C(Cl)Cl)cc1
not listed: [4] | [12] | [14] | [17] | [18] | [20]
inactive: all other assays above

CCCCC/C=C\C/C=C\CCCCCCCC(=O)OC
inactive and 48.6 µM (active): [11]
inactive and 24.3 µM (active): [10]
not listed: [4] | [5] | [12]
inactive: all other assays above

CC1Cc2ccccc2N1NC(=O)c1ccc(Cl)c(S(N)(=O)=O)c1 (configuration not stated)
not listed: [4] | [12]
inactive: all other assays above

NS(=O)(=O)c1cc2c(cc1Cl)NC=NS2(=O)=O
not listed: [4] | [12]
inactive: all other assays above

Nc1cc(-c2ccncc2)c[nH]c1=O
not listed: [8] | [20]
inactive: all other assays above

NC(=O)/N=N/C(N)=O
not listed: [4] | [5] | [12] | [14] | [20]
inactive: all other assays above

C=CC(=O)OCCCCCCCC(C)C
not listed: [5] | [20]
inactive: all other assays above

O=c1c(-c2ccc(O)cc2)coc2cc(O)ccc12
active: [16] 5.39 µM and 6.11 µM | [10] 13.5 µM and 19.3 µM
not listed: [5] | [8] | [11] | [17] | [18] | [19] | [20]
inactive: all other assays above

O=Nc1ccc(O)cc1
47.4 µM (active) and inactive: [19]
not listed: [5] | [8]
inactive: all other assays above

O=C1CCCCC1
not listed: [5] | [14]
inactive: all other assays above

Nc1nc2ncc(CNc3ccc(C(=O)N[C@@H](CCC(=O)O)C(=O)O)cc3)nc2c(=O)[nH]1
not listed: [15] | [20]
inactive: all other assays above

S=c1nc[nH]c2nc[nH]c12
active: [11] 7.51 µM and 3.35 µM
not listed: [4] | [8] | [12] | [13] | [18] | [20]
inactive: all other assays above
